In PubChem BioAssay (NCATS):
Records with an inconclusive call do not appear. Activity calls are given as the source filed them. Unless noted, calls come from the whole dose curve; as a rule, active = well fitted curve in the direction sought with a large enough effect; inconclusive = small, poorly fitted or top-dose-only effect, or another doubt; inactive = no such curve, though single readings can be large; an effect the other way counts as inactive or inconclusive.

Tests used:
[1] = molecular target: Endonuclease 4 (Escherichia coli (strain K12)) (UniProt P0A6C1); experiment: Counterscreen for APE1 Inhibitors: qHTS Validation Assay for Inhibitors of Endonuclease IV (AID 1708)
Outline: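 Measured as reaction progress, the fluorescence gain between first and third kinetic reads after adding 50 nM TAMRA/BHQ-2 THF duplex to 2 nM enzyme preincubated 15 min with compound; 2 mM MgCl2, pH 7.5.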

[2] = qHTS for differential inhibitors of proliferation of Plasmodium falciparum line 3D7 (AID 1876); note: potency is the fitted concentration of half-maximal effect
[3] = qHTS for differential inhibitors of proliferation of Plasmodium falciparum line D10 (AID 1877);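 note: parasites grown with compound for 72 h before DNA staining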; note: potency is the fitted concentration of half-maximal effect
[4] = qHTS for differential inhibitors of proliferation of Plasmodium falciparum line W2 (AID 1883); conditions: Potency: Plasmodium falciparum W2 proliferation inhibition;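 note: parasites grown with compound for 72 h before lysis and staining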; note: potency is the fitted concentration of half-maximal effect
[5] = qHTS for differential inhibitors of proliferation of Plasmodium falciparum line HB3 (AID 1886); conditions: Potency: Plasmodium falciparum HB3 proliferation inhibition;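 note: parasites grown with compound for 72 h before SYBR Green readout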; note: potency is the fitted concentration of half-maximal effect
[6] = Quantitative high throughput screen for delayed death inhibitors of the malarial parasite plastid, 96 hour incubation (AID 488745);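 note: luciferase-expressing P. falciparum in erythrocytes at 2% hematocrit and 0.1% parasitemia; series mostly up to about 29 µM; nearly all actives have a fitted effect of over 70% in size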
Outline: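 Luciferase-expressing P. falciparum, infected RBCs 2% Hct/0.1% parasitemia (final); 96 h cpd exposure, 37 C, 5% CO2; RPMI 1640 + 0.5% Albumax, bicarbonate, gentamycin. Readout: luminescence loss = growth inhibition.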

[7] = Quantitative high throughput screen for delayed death inhibitors of the malarial parasite plastid, 48 hour incubation (AID 488752); note: nearly all actives have a fitted effect of over 65% in size; note: potency is the fitted concentration of half-maximal effect
Outline: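 Luciferase-expressing P. falciparum in RBCs, 2% Hct, 0.1% parasitemia final; RPMI 1640 + 0.5% Albumax; 48 h, 37 C, 5% CO2; luminescence readout, signal drop = growth inhibition.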

[8] = molecular target: Voltage-gated inwardly rectifying potassium channel KCNH2 (Homo sapiens) (UniProt Q12809); experiment: qHTS Assay for Small Molecule Inhibitors of the Human hERG Channel Activity (AID 588834);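 note: U2OS cells transduced with hERG by BacMam; top concentration of the series differs between compounds; lower thallium flux fluorescence means stronger hERG block; nearly all actives have a fitted effect of over 50% in size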
Outline: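 Cells were infected with hERG-BacMam virus for 4 hrs at room temperature, grown overnight, then seeded at 2000/well. After dye loading and roughly 10 min compound treatment, thallium influx was triggered and fluorescence recorded.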

[9] = molecular target: Ferritin light chain (Equus caballus) (UniProt P02791); experiment: qHTS Validation Assay for Identification of Novel General Anesthetics (AID 2323); note: series mostly up to about 77 µM
Outline: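 Apoferritin from horse spleen (10 uM) was mixed with 1-aminoanthracene at 50% saturation in PBS, then compounds were added. After 10 min at room temperature, fluorescence was read (ex 380 nm, em 535 nm) and normalized to free-probe and complex controls.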

[10] = Cytotoxicity counterscreen for inhibitors of SARS-CoV-2 cell entry (AID 1645845; calls by dose curve; note: series mostly up to about 57 µM; nearly all actives have a fitted effect of over 50% in size); conditions: outcome: dose series up to 57.1 µM unless noted
Outline: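 After a 15 min room-temperature ATPLite 1step step, luminescence reflected ATP remaining in HEK293-ACE2 cells exposed to compound for 1 h plus 48 h at 37 C, with percent activity set by cell and no-cell controls.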

Measured: Potency

Ferritin light chain (Equus caballus), sequence (P02791 2-175 limits assumed): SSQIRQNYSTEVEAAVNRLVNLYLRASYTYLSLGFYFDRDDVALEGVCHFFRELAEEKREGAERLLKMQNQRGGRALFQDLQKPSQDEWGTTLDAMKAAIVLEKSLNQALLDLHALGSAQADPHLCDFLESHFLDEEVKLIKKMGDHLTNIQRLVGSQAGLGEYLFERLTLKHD
Voltage-gated inwardly rectifying potassium channel KCNH2 (Homo sapiens), sequence (Q12809 whole entry, looked up): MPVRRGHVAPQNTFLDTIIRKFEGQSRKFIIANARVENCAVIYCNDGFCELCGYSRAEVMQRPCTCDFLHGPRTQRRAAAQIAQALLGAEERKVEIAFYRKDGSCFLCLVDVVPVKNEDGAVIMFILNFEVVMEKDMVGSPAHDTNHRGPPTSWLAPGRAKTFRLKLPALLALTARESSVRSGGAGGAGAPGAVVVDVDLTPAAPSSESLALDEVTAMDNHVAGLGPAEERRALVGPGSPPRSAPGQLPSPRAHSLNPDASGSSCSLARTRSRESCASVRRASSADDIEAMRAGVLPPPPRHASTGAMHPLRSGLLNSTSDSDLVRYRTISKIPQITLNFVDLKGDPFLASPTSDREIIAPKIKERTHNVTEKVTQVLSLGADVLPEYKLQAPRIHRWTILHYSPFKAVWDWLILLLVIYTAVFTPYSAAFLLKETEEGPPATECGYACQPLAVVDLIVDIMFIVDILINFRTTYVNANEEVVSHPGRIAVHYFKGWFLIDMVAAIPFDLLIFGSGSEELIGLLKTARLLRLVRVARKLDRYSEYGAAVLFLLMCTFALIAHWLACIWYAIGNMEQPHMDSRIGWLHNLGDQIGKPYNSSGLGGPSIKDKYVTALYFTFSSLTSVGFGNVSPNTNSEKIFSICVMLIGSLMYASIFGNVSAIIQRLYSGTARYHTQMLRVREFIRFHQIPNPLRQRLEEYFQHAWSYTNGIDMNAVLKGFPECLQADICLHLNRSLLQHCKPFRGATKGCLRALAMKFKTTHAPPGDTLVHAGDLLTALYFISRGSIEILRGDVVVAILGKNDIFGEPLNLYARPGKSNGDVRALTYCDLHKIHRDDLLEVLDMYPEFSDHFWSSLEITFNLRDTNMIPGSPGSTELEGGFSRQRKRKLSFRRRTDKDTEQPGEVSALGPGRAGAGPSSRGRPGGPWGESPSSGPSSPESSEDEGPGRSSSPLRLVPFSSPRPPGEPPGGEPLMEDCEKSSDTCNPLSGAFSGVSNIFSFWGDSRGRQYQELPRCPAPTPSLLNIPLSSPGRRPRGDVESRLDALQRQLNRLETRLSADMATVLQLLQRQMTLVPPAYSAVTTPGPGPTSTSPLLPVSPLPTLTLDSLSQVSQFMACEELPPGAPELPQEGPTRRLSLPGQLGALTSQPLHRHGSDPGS

C#CCN(C)C(C)Cc1ccccc1 (stereo unspecified)
inactive: [1] | [2] | [3] | [4] | [5] | [6] | [7] | [8]

COC(=O)C(N)CCCN=C(N)N[N+](=O)[O-] (stereo unspecified)
inactive: [2] | [3] | [4] | [5] | [9] | [6] | [7] | [8]

COc1ccc2c3c1O[C@H]1C(=O)CC[C@@]4(O)C(C2)N(CC2CC2)CCC314 (stereo partly specified)
inactive: [1] | [2] | [3] | [5] | [9] | [6] | [7]
active: [4] 11.2 µM

COc1ccc2c(c1O)-c1cccc3c1C(C2)N(C)CC3 (stereo unspecified)
active: [2] 10 µM | [3] 14.1 µM | [4] 7.94 µM | [5] 12.6 µM
inactive: [1] | [9] | [6]

CCNC(=O)[C@H]1O[C@@H](n2cnc3c(N)ncnc32)[C@H](O)[C@H]1O
inactive: [1] | [2] | [3] | [4] | [5] | [9] | [6] | [7] | [8]

NNCc1cccc(O)c1
inactive: [1] | [9] | [8]
active: [2] 12.6 µM | [3] 14.1 µM | [4] 12.6 µM | [5] 14.1 µM | [7] 7.38 µM

C/C1=C/C[C@@H](/C(C)=C/c2csc(C)n2)OC(=O)C[C@H](O)C(C)(C)C(=O)[C@H](C)[C@@H](O)[C@@H](C)CCC1
inactive: [10]

CCC(CO)NC(=O)[C@@H]1C=C2c3cccc4[nH]cc(c34)C[C@H]2N(C)C1 (stereo partly specified)
active: [2] 14.1 µM | [4] 12.6 µM | [5] 10 µM
inactive: [9] | [7] | [8]

CCCN(CCC)C(=O)Cc1c(-c2ccc(Cl)cc2)nc2c(Cl)cc(Cl)cn12
inactive: [1] | [5] | [6] | [7] | [8]

Nc1ncnc2c1ncn2[C@@H]1O[C@H](COP(=O)(O)CP(=O)(O)OP(=O)(O)O)[C@H](O)[C@H]1O
inactive: [1] | [2] | [3] | [4] | [5] | [9] | [6] | [7] | [8]

C=CCN1CC[C@@]2(C)c3cc(O)ccc3CC1[C@@H]2C
active: [3] 12.6 µM | [4] 6.31 µM
inactive: [1] | [9] | [6] | [7] | [8]

C[C@H]1C2Cc3ccc(O)cc3[C@]1(C)CCN2CC1CC1
inactive: [1] | [2] | [3] | [5] | [9] | [6] | [7] | [8]
active: [4] 2.82 µM

NCC#Cc1ccccc1
inactive: [1] | [2] | [3] | [5] | [9] | [6] | [7] | [8]
active: [4] 12.6 µM

COc1cc(C=C(C#N)C#N)cc(O)c1O
inactive: [1] | [9] | [6] | [8]
active: [4] 10 µM

CN1C[C@@H](CS(=O)(=O)N(C)C)C[C@@H]2c3cccc4c3c(cn4C)C[C@H]21
inactive: [1] | [9] | [8]
active: [2] 3.98 µM | [4] 3.55 µM

CC(C)(O)C1C2OC(=O)C1[C@]1(O)C[C@H]3O[C@]34C(=O)O[C@H]2[C@]14C (stereo partly specified) (tested in a mixture with another compound)
inactive: [2] | [3] | [4] | [5] | [9] | [6] | [7]
